Screening data deposited in PubChem by several laboratories.
S1P3 antag: blocks the human S1P3 receptor; AID 485; CHO S1P3 NFAT-BLA reporter, FRET fluorescence, antagonist mode; 0.27% of 170,000 active; inhibition, % at 4.98 µM;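 active = inhibition above the plate cutoff, the mean inhibition of test wells on that plate plus 3 SD, cut at about 28% in these data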;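 note: cells challenged with S1P at its EC80 of 0.8 µM; blue over green emission ratio from cleaved BLA substrate after 4 h stimulation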
AI-2 QS modul: Vibrio harveyi AI-2 quorum sensing modulation; Vibrio harveyi JMH597 AI-2 luminescence/OD600 ratio, 9 h; stronger effect = lower value; strain lacks LuxN and CqsS sensors; 0 = neutral-control median; activity change, % at 7.5 µM; 0.4% of 300,000 active; AID 2094; in the data active = activity change below about -75%, passing the limit was not always enough; inconclusive = no clear call, values can overlap the other calls;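 note: luminescence divided by OD600 gain over 9 h not by final OD600 alone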
S1P4 agonist: agonists of human S1P4 receptor; 0.35% of 220,000 active; activation, % at 4.98 µM; O95977; S1P4-expressing cell line, agonist reporter assay; AID 1509; in the data active = activation above about 11%
Target sequence (O95977 whole entry, looked up): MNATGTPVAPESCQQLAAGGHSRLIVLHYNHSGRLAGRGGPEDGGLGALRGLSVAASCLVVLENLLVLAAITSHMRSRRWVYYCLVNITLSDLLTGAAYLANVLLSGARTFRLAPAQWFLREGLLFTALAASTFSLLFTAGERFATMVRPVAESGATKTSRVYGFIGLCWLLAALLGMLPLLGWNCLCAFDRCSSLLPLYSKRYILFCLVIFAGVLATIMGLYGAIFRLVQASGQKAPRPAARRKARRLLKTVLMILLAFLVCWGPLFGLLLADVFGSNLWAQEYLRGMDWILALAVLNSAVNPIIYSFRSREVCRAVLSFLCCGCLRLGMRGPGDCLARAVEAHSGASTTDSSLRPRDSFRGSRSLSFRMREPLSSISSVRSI
Hsp70 act: Hsp70 transcriptional activation, primary screen; HeLa Hsp70 promoter luciferase reporter, luminescence; scaled: vehicle 0, proteasome-inhibitor control 100%; activation, % at 10 µM; 0.04% of 200,000 active; AID 1203;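 active = activation above the mean across all tested compounds plus 3 SD, cutoff set per campaign, cut at about 5.5% in these data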
S1P4 antag: antagonists of human S1P4 receptor. 0.26% of 220,000 active. S1P4-expressing cells, antagonist mode, reporter read-out. inhibition, % at 4.98 µM. AID 1510. O95977; in the data active = inhibition above about 29%
JMH597 growth rt: retest: inhibitors of Vibrio harveyi JMH597 growth. shares compounds with AI-2 QS modul. OD600 absorbance, 9 h; lacks LuxN and CqsS sensors. growth inhibition, % at 7.5 µM. 1% of 750 active;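 active = every replicate shows growth inhibition above 50%; inconclusive = at least half, but not all, replicates pass that cutoff; inactive = fewer than half of replicates pass it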
BB721 lum counter: retest counter-screen: BB721 constitutive quorum sensing luminescence decrease | shares compounds with AI-2 QS modul | Vibrio harveyi BB721 luminescence, 9 h | inhibition, % at 7.5 µM | 95% of 750 active;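 active = inhibition above about 80% in every replicate, not just on average, limit read from the data; inconclusive = at least half of replicates past the limit, but not all; inactive = fewer than half of replicates past the limit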
BB721 growth rt: retest Vibrio harveyi BB721 growth inhibition. 3% of 750 active. growth inhibition, % at 7.5 µM. OD600 absorbance, 9 h. shares compounds with AI-2 QS modul. AID 2728;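 active = every replicate shows growth inhibition above 50%; inconclusive = at least half but not all replicates above 50% inhibition; inactive = under half of replicates above 50% inhibition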
AI-2 QS JMH597: Vibrio harveyi AI-2 signaling luminescence modulation – JMH597 strain, confirmation; Vibrio harveyi JMH597 AI-2 quorum sensing luminescence, 9 h; luxN and CqsS knockout, AI-2 only; inhibition, % at 7.5 µM; 97% of 750 active; shares compounds with AI-2 QS modul;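 active = every replicate shows more than 75% inhibition of signal versus neutral control wells; inconclusive = half to three quarters of replicates exceed 75% inhibition; inactive = fewer than half of replicates exceed 75% inhibition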
Each line names hits and unclear results; the compound was inactive in the other large screens (follow-up assays come after a bar, where shown). This is a sample that favours compounds with a hit; in the whole collection about 0.97% have one here.

Cc1cccc(-n2nnc(C(=O)N3CCc4ccccc4C3)c2N)c1	AI-2 QS modul -82 | JMH597 growth rt inactive | BB721 lum counter 92 | BB721 growth rt inconclusive | AI-2 QS JMH597 95
CCCCn1c(=O)[nH]c2nc3cc(N)ccc3nc2c1=O	none (no result: AI-2 QS modul)
CCN(CC(=O)NCc1cccs1)C(=O)c1ccc(S(=O)(=O)Nc2ccccc2F)cc1	none (no result: S1P3 antag, S1P4 agonist, Hsp70 act, S1P4 antag)
CCC1(c2ccccc2)NC(=O)N(CC(=O)NNC(=O)c2ccoc2C)C1=O (stereo not drawn)	none (no result: S1P3 antag, S1P4 agonist, Hsp70 act, S1P4 antag)
Clc1ccc(CSc2nnc(-c3cccnc3)o2)cc1	AI-2 QS modul -93 (no result: S1P3 antag) | JMH597 growth rt inactive | BB721 lum counter 98 | BB721 growth rt inactive | AI-2 QS JMH597 99
CC1CC(=O)N(CC(=O)Nc2ccc(Br)cc2)c2ccccc2S1(=O)=O (stereo not drawn)	AI-2 QS modul -83 (no result: S1P3 antag, S1P4 agonist, Hsp70 act, S1P4 antag) | JMH597 growth rt inactive | BB721 lum counter 96 | BB721 growth rt inactive | AI-2 QS JMH597 97
Cc1ccccc1NS(=O)(=O)c1ccc(F)cc1	none
Fc1ccc(CSc2nnc(-c3cccnc3)o2)cc1	AI-2 QS modul -93 | JMH597 growth rt inactive | BB721 lum counter 98 | BB721 growth rt inactive | AI-2 QS JMH597 99
CCOC(=O)c1sc(NC(C)=O)nc1C	none (no result: S1P3 antag)
Cc1[nH]c2ccccc2c1/C=N/NC(=O)c1cccc([N+](=O)[O-])c1	none
COc1ccc(CC(=O)Nc2sccc2C#N)cc1S(=O)(=O)N1CCOCC1	none (no result: S1P3 antag, S1P4 agonist, Hsp70 act, S1P4 antag)
C(=C\c1ccccc1)/CSc1nnc(-c2cccnc2)o1	AI-2 QS modul -89 | JMH597 growth rt inactive | BB721 lum counter 95 | BB721 growth rt inactive | AI-2 QS JMH597 98
Cc1ccc(CSc2nnc(-c3ccccn3)n2N)cc1	AI-2 QS modul inconclusive (no result: Hsp70 act) | JMH597 growth rt inactive | BB721 lum counter 91 | BB721 growth rt inactive | AI-2 QS JMH597 95
COc1ccc(-c2csc(NC(=O)C3CC(=O)N(Cc4ccccc4)C3)n2)cc1OC (stereo not drawn)	none (no result: S1P3 antag, S1P4 agonist, Hsp70 act, S1P4 antag)
CCOC(=O)c1ccc(NC(=O)C(C)N2C(=O)c3ccccc3C2=O)cc1 (stereo not drawn)	none
CC1CCN(C(=O)c2cc(-c3ccccc3O)on2)CC1	AI-2 QS modul -84.0 | JMH597 growth rt inactive | BB721 lum counter 95.3 | BB721 growth rt inactive | AI-2 QS JMH597 96.5
O=C(NNc1nc(-c2ccc(Br)cc2)cs1)c1ccco1	AI-2 QS modul -85 | JMH597 growth rt 63 | BB721 lum counter 95 | BB721 growth rt 69 | AI-2 QS JMH597 97
Cc1ccc(COC(=O)c2ccc3ccccc3n2)cc1	AI-2 QS modul -91 (no result: S1P3 antag, S1P4 agonist, Hsp70 act, S1P4 antag) | JMH597 growth rt inactive | BB721 lum counter 98 | BB721 growth rt inactive | AI-2 QS JMH597 99
Cc1cc(=O)oc2cc3c(cc12)OCCO3	none
CCc1ccc(CCC(=O)Nc2ccc(OC)cc2)o1	none (no result: S1P3 antag)
COc1cccc(CNS(=O)(=O)c2cc3c4c(c2)CCN4C(=O)CC3)c1	none (no result: S1P3 antag, S1P4 agonist, Hsp70 act, S1P4 antag)
CCOC(=O)c1cccc(NC(=O)C(C)N2C(=O)c3ccccc3C2=O)c1 (stereo not drawn)	AI-2 QS modul -94.6 | JMH597 growth rt inactive | BB721 lum counter 98.8 | BB721 growth rt inactive | AI-2 QS JMH597 99.3
O=C(CNC(=O)c1cccs1)OCc1ccc(Br)cc1	AI-2 QS modul inconclusive (no result: S1P3 antag, S1P4 agonist, Hsp70 act, S1P4 antag) | JMH597 growth rt inactive | BB721 lum counter 91 | BB721 growth rt inactive | AI-2 QS JMH597 92
Cc1ccc(C2(C)NC(=O)N(CC(=O)NC(=O)NCCC(C)C)C2=O)cc1 (stereo not drawn)	AI-2 QS modul -85 | JMH597 growth rt inactive | BB721 lum counter 90 | BB721 growth rt inactive | AI-2 QS JMH597 95
CCCC1(c2ccccc2)NC(=O)N(CC(=O)NCc2ccc(OC)cc2)C1=O (stereo not drawn)	AI-2 QS modul -85.6 (no result: S1P3 antag, S1P4 agonist, Hsp70 act, S1P4 antag) | JMH597 growth rt inactive | BB721 lum counter 86.1 | BB721 growth rt inactive | AI-2 QS JMH597 91.1
CC1CCN(C(=O)c2cc(-c3ccc4c(c3)OCO4)on2)CC1	AI-2 QS modul -90.0 (no result: S1P3 antag, S1P4 agonist, Hsp70 act, S1P4 antag) | JMH597 growth rt inactive | BB721 lum counter 96.4 | BB721 growth rt inactive | AI-2 QS JMH597 97.2
CC1(c2ccc(OC(F)F)cc2)NC(=O)N(CC(=O)Nc2cccc(F)c2)C1=O (stereo not drawn)	AI-2 QS modul -93 (no result: S1P3 antag, S1P4 agonist, Hsp70 act, S1P4 antag) | JMH597 growth rt inactive | BB721 lum counter 95 | BB721 growth rt inactive | AI-2 QS JMH597 97
Nn1c(SCc2ccccc2)nnc1-c1ccccn1	none (no result: S1P3 antag)
CC(C)(C)c1cc2nc(N)nc(N)n2n1	none (no result: Hsp70 act)
Cc1ccc(S(=O)(=O)Nc2ccc(Nc3ccccc3)cc2)cc1	AI-2 QS modul -97 (no result: S1P3 antag, S1P4 agonist, Hsp70 act, S1P4 antag) | JMH597 growth rt inactive | BB721 lum counter 100 | BB721 growth rt inactive | AI-2 QS JMH597 100
Oc1c(Br)cc(C2N=C(c3ccccc3)NO2)cc1Br (stereo not drawn)	none (no result: S1P3 antag)
CCc1ccc(CCC(=O)Nc2ccc(C(C)=O)cc2)o1	AI-2 QS modul -94 (no result: S1P3 antag) | JMH597 growth rt inactive | BB721 lum counter 98 | BB721 growth rt inactive | AI-2 QS JMH597 99
